Lassa entry inh: qHTS for Inhibitors of binding or entry into cells for Lassa Virus; Potency, µM (highest dose often 37.9 µM), hits mostly inhibitors; AID 540256, 2011; Lassa virus pseudotype entry inhibition, cell reporter; 1.2% of 300,000 active; calls by dose curve; tested in HEK293 cells; further: nearly all actives have a fitted effect of over 50% in size
Marburg entry inh: qHTS for inhibitors of binding or entry into cells for Marburg Virus | 1.8% of 300,000 active | AID 540276, 2011 | Potency, µM (titrated, usually from 37.8 µM), usual class: inhibitors | Marburg virus pseudotyped entry inhibition, cell reporter; calls by dose curve; tested in HEK293 cells
SARS PLpro yeast: qHTS of Yeast-based Assay for SARS-CoV PLP; 0.19% of 330,000 active; S. cerevisiae expressing SARS-CoV PLpro, growth rescue; Potency, µM (highest dose often 32.9 µM), most hits filed as activators; AID 485353, 2010; calls by dose curve; further: nearly all actives have a fitted effect of over 55% in size
FMDV inh: High Throughput Screening for Foot and Mouth Disease Virus Antivirals; FMDV antiviral cell-based qHTS; Potency, µM (doses to about 57.9 µM), hits mostly inhibitors; 1.2% of 410,000 active; AID 1159524, 2015; calls by dose curve; tested in HEK293T cells; further: read-out not given here; nearly all actives have a fitted effect of over 45% in size
HCMV antiviral: qHTS Assay for inhibitors of the human cytomegalovirus (HCMV) | HFF cells, HCMV-luciferase reporter, 72 h; hits give low values | activity change, negative = inhibition, % at 57.5 µM | 4.5% of 410,000 active | AID 1259415, 2018; in the data active means activity change below about -60%; inconclusive means no clear call, values can overlap the other calls; inactive means above about -39%
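Two-dose cell screen: HFF monolayers treated with compounds and infected with luciferase-expressing HCMV at 1 PFU/cell, 72 h at 37C, then lysed for luciferase measurement.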
HCV inh: qHTS Assay for Inhibitors of Hepatitis C Virus (HCV); Potency, µM (top dose mostly 41.8 µM), hits mostly inhibitors; 3.4% of 340,000 active; Huh7.5.1 HCVcc-Cre infection, luciferase reporter, 44 h; AID 651820, 2012; active means well fitted inhibition curve with a large enough effect; inconclusive means small, poorly fitted or top-dose-only effect, or another doubt; inactive means no such curve, though single readings can be large or run the other way
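Seed cells (1,000/well) for 4 h; treat with compound and infect with HCVcc-Cre, moi about 0.5. Incubate 44 h, then detect luciferase activity.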
Hits are given with their value; – = inactive; ? = inconclusive; · = not tested or not shown; ! = not active in a repeat. This is a sample that favours compounds with a hit; in the whole collection about 8% have one here.

SMILES	Lassa entry inh	Marburg entry inh	SARS PLpro yeast	FMDV inh	HCMV antiviral	HCV inh
CN(C)S(=O)(=O)N(CC(=O)NCCSCc1cccc(Cl)c1)c1ccccc1	–	–	·	–	–	·
O=C(Cc1ccccc1)N/N=C/c1ccc(-c2ccc([N+](=O)[O-])cc2)o1	–	–	–	–	-60.6	–
O=c1c2cccnc2n(Cc2cccc(F)c2)c(=O)n1Cc1ccc(F)cc1	·	–	·	–	–	·
COc1cc(/C=N/NC(=O)c2ccc3ccccc3c2)ccc1Oc1ccc([N+](=O)[O-])cn1	–	–	–	?	?	3.55µM
CN(C)CCCO[C@@H]1[C@H]2OC(C)(C)O[C@H]2O[C@@H]1[C@H](O)CO	–	–	·	–	–	–
Cn1c(=O)c2c(-c3ccccc3)n3c(c2n(C)c1=O)C(c1ccc([N+](=O)[O-])cc1)Nc1ccccc1-3 (stereo not given)	–	?	·	–	-68	·
CC(=O)N1CCc2cc(NC(=O)C3(C)CCN3Cc3ccccc3OC(F)F)ccc21 (stereo not given)	·	·	·	?	-61	·
COc1cccc2c(C)nc(Nc3nc(CSc4nnc(C)s4)cc(=O)[nH]3)nc12	–	–	–	–	–	–
O=C(NCCCN1CCOCC1)c1ccc2c(c1)N(Cc1c(F)cccc1Cl)C(=O)c1ccccc1S2	·	·	–	?	–	?
O=C(O)c1cccc(N/N=C/c2cccs2)c1	5.8µM	1.46µM	–	2.24µM	–	–
CCC(=O)c1ccc(O)c(CC=C(C)C)c1	–	–	–	?	-64	–
CCN(CC(=O)Nc1ccccc1SC)Cc1nc2ccccc2c(=O)[nH]1	–	–	–	–	–	11µM
COC(=O)c1cc(S(=O)(=O)NCc2ccccc2Cl)c[nH]1	·	·	–	–	·	–
COc1cccc(C(=O)Nc2ccccc2OCc2cc(=O)n3ccccc3n2)c1	–	·	·	–	–	·
CCOC(=O)CN1C(=O)C(Sc2n[nH]c(-c3ccc(C)cc3)n2)CCc2ccccc21 (stereo not given)	?	?	–	28.2µM	?	?
Cc1nc2c(-c3ccc(F)cc3)cnn2c(N)c1-c1ccc(F)cc1	–	5µM	–	?	-76	?
CC(/C=C1\SC(=Nc2cccnc2)NC1=O)=C\c1ccccc1	?	?	–	–	–	?
Cc1cccc(-c2nc3c(cnn3-c3ccccc3)c(=O)n2-c2cccc(Cl)c2)c1	?	·	·	–	–	·
Cc1ccc(C)c(C(=O)N2CCC(C3(c4ccccn4)NC(=O)N(CC4CCCO4)C3=O)CC2)c1 (stereo not given)	·	·	·	–	·	·
CC(C)(C)OC(=O)NCc1ccc(CNC(=O)c2nc[nH]c2C(=O)NCc2ccc(CNC(=O)OC(C)(C)C)cc2)cc1	·	·	–	13µM	?	?
Cc1cc2oc(=O)cc(Cn3ccnc3)c2cc1Cl	–	–	–	–	–	–
N[C@@H](Cc1ccc(Oc2ccc(O)cc2)cc1)C(=O)O	·	–	·	·	·	·
CN(CCc1ccccn1)C(=O)c1cc(COc2ccc(F)cc2F)on1	–	–	–	–	?	–
COc1ccc(C(=O)N2CCN(Cc3ccc4c(c3)OCO4)CC2)cc1OC	·	·	–	?	?	?
COC(=O)C1=C(C)N(Cc2cccc(C(F)(F)F)c2)C(=NCc2ccc3c(c2)OCO3)NC1c1cccc(F)c1 (stereo not given)	·	·	·	·	–	·
SMILES	Lassa entry inh	Marburg entry inh	SARS PLpro yeast	FMDV inh	HCMV antiviral	HCV inh
CC1C/C(=N/N=C2/NC(=O)CS2)CC(C)(C)C1 (stereo not given)	–	–	–	–	–	–
CCN(CC)CCn1c(-c2ccccc2)csc1=Nc1ccccc1	?	·	·	–	–	·
COc1ccc(OC)c(NC(=O)c2cc(OC(C)=O)cc(C(=O)Nc3cc(OC)ccc3OC)c2)c1	·	·	–	28.2µM	?	?
NS(=O)(=O)c1ccc(CCNC(=O)c2ccccc2Cc2ccccc2)cc1	·	·	–	–	-61	–
NC(=S)N=Nc1c(O)n(Cc2ccccc2)c2ccccc12	–	–	–	–	?	?
COc1ccccc1CN1CC(C(=O)N(C)Cc2ccc(C)o2)CCC1=O (stereo not given)	·	·	–	–	–	–
CCOC(=O)c1sc2cccc(F)c2c1S(=O)(=O)NCc1ccccc1Cl	–	·	·	–	–	·
S=C(NC1CCCCC1)N1CCOCCOCCN(C(=S)NC2CCCCC2)CCOCCOCC1	?	?	–	–	-78.0	–
CC[C@@]1([C@@H]2O[C@@H]([C@H]3O[C@@](O)(CO)[C@H](C)C[C@@H]3C)C[C@@H]2C)CC[C@H]([C@]2(C)CC[C@]3(C[C@H](O)[C@@H](C)[C@@H]([C@@H](C)[C@@H](OC)[C@H](C)C(=O)O)O3)O2)O1 (stereo in doubt)	·	·	·	–	·	·
c1csc(-n2nc3ccccc3n2)c1	–	–	–	–	-65.6	–
CCCC(=O)NC(c1ccc(OC)c(OC)c1)c1cc(Cl)c2cccnc2c1O (stereo not given)	?	10µM	–	–	-99	–
Cc1ccc(S(=O)(=O)N(CC(O)CN2CCOCC2)c2cccc([N+](=O)[O-])c2)cc1 (stereo not given)	–	?	–	–	–	–
O=C(/C=C/c1ccc(Br)cc1)c1ccc(NC(=O)c2ccco2)cc1	–	?	–	–	–	?
CC1C(=O)N2CCCc3cc(S(=O)(=O)Nc4ccc(Br)cc4F)cc1c32 (stereo not given)	–	·	·	–	–	·
Cc1ccc2c(c1)c1n[nH]c(=S)nc1n2CCc1ccccc1	·	·	–	–	-93	–
CNC(=S)N/N=C(\C)c1ccc(N2CCOCC2)cc1	·	·	–	–	-99	–
Cc1cc(C)c2nc(/N=C(\N)NC(=O)Nc3ccccc3)nc(C)c2c1	?	?	–	?	?	11.2µM
C[C@@]12CCOC13C=CC(=O)C=C3CC[C@H]2O (stereo not given in full)	·	·	·	·	–	·
Cc1ccc(NC(=O)Cn2c(O)c(N=NC(N)=S)c3ccccc32)cc1	?	8.91µM	–	–	–	?
O=C(c1cccc(F)c1F)N1CCOc2ccc(CN3CCN(Cc4ccccn4)CC3)cc2C1	·	·	·	–	·	·
CN(Cc1cnc2nc(N)nc(N)c2n1)c1ccc(C(=O)N[C@@H](CCC(=O)O)C(=O)O)cc1	?	0.04µM!	·	?	-99	?
CCC(=NCCN1CCCCC1)c1c(O)n(C)c(=O)n(C)c1=O	–	–	–	–	–	–
CCOC(=O)c1c2n(c3ccc(O)cc13)CCCCC2	–	?	–	?	–	?
Cc1ccc(NC2=C(N3CCOCC3)C(=O)c3ccccc3C2=O)cc1	?	?	–	·	–	?
O=C(CSc1ncnc2c1nnn2-c1ccc(F)cc1)NCC1CCCO1 (stereo not given)	–	–	–	16µM	–	–
CCCCCCN1C[C@@H](n2cc(-c3ccc(F)cc3)nn2)[C@H](O)C[C@@H]1c1ccccc1	·	·	·	–	–	·
O=c1cnn(-c2ccc(Cl)cc2Cl)c(-c2ccccc2)c1	?	–	–	–	–	?

Bioassay records (PubChem BioAssay)
